mHTT CaM bind: mutant huntingtin-calmodulin interaction inhibitors – biochemical, AlphaScreen, primary screen; P42858; AlphaScreen His-mHTT/GST-CaM binding, luminescence; inhibition, % at 15 µM; 190,000 tested, 3.6% active
Target sequence (P42858 whole entry, looked up, change not shown): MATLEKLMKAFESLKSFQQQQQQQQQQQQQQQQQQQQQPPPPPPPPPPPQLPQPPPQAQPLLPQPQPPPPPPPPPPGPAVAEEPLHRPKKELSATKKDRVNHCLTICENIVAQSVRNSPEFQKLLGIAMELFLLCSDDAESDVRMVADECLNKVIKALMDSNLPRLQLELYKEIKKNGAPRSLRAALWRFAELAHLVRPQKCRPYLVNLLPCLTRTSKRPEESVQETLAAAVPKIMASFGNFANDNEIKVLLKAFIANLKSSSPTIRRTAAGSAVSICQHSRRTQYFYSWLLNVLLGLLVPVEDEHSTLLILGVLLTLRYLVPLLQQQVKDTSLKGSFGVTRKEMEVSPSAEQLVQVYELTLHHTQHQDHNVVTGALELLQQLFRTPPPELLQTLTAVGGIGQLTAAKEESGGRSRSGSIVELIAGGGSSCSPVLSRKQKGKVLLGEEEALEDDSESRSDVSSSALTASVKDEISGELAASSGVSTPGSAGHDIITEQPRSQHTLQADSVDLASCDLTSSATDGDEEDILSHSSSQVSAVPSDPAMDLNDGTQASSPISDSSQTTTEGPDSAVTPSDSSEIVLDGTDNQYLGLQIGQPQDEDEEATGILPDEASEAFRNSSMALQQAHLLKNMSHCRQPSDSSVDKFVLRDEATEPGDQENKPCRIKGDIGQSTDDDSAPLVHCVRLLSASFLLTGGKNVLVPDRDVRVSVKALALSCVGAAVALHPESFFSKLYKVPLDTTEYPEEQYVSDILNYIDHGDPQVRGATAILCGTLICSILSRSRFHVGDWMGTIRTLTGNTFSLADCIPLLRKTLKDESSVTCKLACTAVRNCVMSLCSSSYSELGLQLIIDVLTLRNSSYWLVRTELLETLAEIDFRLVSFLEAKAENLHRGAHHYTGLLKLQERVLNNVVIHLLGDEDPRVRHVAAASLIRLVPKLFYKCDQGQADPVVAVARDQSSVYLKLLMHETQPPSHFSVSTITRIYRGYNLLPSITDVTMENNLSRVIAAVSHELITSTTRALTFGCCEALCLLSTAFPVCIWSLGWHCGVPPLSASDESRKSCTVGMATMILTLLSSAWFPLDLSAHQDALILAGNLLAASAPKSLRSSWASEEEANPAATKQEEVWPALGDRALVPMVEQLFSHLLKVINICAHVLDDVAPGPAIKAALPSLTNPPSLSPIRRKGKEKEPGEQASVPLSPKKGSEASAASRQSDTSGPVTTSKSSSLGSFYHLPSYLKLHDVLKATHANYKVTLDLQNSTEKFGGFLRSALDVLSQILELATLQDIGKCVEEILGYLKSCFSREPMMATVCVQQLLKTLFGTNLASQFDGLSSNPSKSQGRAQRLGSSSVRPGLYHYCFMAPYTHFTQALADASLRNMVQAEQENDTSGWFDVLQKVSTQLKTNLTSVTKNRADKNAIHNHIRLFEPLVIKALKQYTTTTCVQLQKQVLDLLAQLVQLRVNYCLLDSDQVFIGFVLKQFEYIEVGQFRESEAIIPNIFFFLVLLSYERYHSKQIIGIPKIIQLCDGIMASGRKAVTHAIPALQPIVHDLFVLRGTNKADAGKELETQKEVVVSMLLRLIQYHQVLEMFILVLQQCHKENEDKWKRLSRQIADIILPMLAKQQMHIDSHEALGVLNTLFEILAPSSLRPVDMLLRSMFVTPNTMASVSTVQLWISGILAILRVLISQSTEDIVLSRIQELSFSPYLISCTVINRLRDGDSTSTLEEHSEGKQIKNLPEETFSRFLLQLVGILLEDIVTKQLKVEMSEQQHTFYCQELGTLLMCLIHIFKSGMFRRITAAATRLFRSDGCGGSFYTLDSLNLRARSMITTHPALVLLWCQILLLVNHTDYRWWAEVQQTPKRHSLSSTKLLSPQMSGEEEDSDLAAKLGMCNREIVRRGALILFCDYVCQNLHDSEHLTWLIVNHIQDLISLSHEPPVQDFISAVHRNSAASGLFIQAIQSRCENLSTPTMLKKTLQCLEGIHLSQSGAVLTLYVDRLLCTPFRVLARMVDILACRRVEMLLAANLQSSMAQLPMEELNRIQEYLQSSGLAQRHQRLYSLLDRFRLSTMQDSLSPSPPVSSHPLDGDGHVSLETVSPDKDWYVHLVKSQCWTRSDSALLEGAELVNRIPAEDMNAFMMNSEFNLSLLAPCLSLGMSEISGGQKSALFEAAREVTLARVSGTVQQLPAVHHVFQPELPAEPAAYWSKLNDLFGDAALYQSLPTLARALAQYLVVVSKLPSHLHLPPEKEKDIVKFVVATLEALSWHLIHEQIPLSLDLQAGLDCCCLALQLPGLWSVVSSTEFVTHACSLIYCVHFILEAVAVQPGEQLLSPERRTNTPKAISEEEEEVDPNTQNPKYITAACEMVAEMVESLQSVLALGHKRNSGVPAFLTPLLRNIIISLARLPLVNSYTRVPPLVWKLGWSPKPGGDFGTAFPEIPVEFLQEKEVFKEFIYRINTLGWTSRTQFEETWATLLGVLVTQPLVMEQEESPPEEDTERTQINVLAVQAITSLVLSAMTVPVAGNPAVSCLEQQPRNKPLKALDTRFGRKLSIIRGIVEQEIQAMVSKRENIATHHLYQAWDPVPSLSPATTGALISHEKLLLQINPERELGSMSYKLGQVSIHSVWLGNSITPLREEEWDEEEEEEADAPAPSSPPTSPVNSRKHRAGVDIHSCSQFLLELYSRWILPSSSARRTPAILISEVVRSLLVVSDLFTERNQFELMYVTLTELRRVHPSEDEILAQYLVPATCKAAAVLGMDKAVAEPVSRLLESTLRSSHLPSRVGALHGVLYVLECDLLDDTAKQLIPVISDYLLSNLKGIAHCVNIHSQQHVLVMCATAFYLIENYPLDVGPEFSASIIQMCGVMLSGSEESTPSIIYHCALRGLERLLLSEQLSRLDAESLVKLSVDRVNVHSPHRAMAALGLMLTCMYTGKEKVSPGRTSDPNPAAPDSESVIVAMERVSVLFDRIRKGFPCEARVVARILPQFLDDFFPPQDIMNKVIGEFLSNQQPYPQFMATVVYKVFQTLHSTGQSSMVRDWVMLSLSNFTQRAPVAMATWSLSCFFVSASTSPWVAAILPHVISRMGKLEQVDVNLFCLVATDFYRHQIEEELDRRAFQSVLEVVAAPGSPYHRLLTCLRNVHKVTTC
Pf apPOL block: Pf-apPOL inhibitors, biochemical, fluorescence. Plasmodium falciparum apicoplast DNA polymerase (apPOL). Recombinant Pf-apPOL, molecular beacon fluorescence, 1.5 h. inhibition, % at 10 µM. 210,000 tested, 0.25% active. AID 1794808, 2022
Hits are given with their value; . = inactive; / = not tested or not shown; ! = a repeat was not active. This is one part of a sample in which hits are shown more often than they occur. Cut-off read from the data, not from the text of the source: active = inhibition above about 50%; inactive = the rest.

SMILES | mHTT CaM bind | Pf apPOL block
O=C1C(=O)N(c2ncccn2)C(c2cccc([N+](=O)[O-])c2)C1=C(O)c1ccc(Cl)cc1 (stereo unspecified) | . | .
CCCCN(C)C(=O)c1cc(-c2ccc(Cl)cc2)on1 | . | .
CCCCC[C@@H](C)N1C[C@@H](COCc2ccccc2)Oc2cc(N3CCC[C@@H]3CO)ccc2S1(=O)=O | . | .
Cn1cccc1CN(C(=O)CSc1ccc(F)cc1)C1CC1 | . | .
CC(C)(C)c1nnc(NCCCO)[nH]c1=O | . | .
COc1ccc(OCC(=O)N2CCC3(CC2)Nc2cccnc2NC3=NC(C)(C)C)cc1 | . | .
CC(C)C(C#N)c1ccc([N+](=O)[O-])cc1 (stereo unspecified) | . | .
CCCCN(C)CCNC(=O)CN1C(=O)/C(=C/c2cccc(Cl)c2)Sc2ccccc21 | . | .
O=C1CSC(c2ccc(F)cc2)N1Cc1ccccc1 (stereo unspecified) | . | .
Cc1noc(C)c1CCC(=O)NC1CCN(c2ncnc3c2CCC3)C1 (stereo unspecified) | . | .
CN(C)CCS(=O)c1ccccc1 (stereo unspecified) | . | .
CC1CCN(C(=O)CCc2nnc(-c3ccc(F)c(Cl)c3)[nH]c2=O)CC1 | . | .
CCCn1c(C2CCN(C(=O)Nc3ccccc3)C2)nc2cccnc21 (stereo unspecified) | . | .
CC(C)(C)CC(C)(C)N=C1Nc2ccc(Cl)cc2NC12C[C@H]1CCC(=O)N3CC[C@@H](C2)[C@@H]13 (stereo partly specified) | 95 | .
Cc1oc(C2CCN(C(=O)Nc3ccc(F)cc3)CC2)nc1C(=O)N1CCCC1 | . | .
O=C(O)CCC(C(=O)O)N1C(=O)C(=Cc2ccco2)SC1=S (stereo unspecified) | . | .
COc1ccccc1C(=O)N1CCCC(c2ccnc(-c3cccc(C)c3)n2)C1 (stereo unspecified) | . | .
O=[N+]([O-])c1ccc(Nc2c[nH]c3ccccc23)cc1 | 89 | .
CC(=O)N1c2c(cc(Br)cc2S(=O)(=O)N2CCc3ccccc3C2)CC1C (stereo unspecified) | 58 | .
CCCCN(CC)S(=O)(=O)c1ccc(C(=O)Nc2nnc(CC)o2)cc1 | . | .
COc1cn(CC(=O)Nc2cccc(C)c2C)c(CSc2ccc(Cl)cc2)cc1=O | . | .
COc1ccc(C(=O)Nc2nc(CC(=O)Nc3ccc4c(c3)OCCO4)cs2)cc1 | . | .
COc1cccc(/C=C2/C(=O)N(c3ccccc3)N=C2C)c1O | 73 | .
Cc1cc(C2C3=C(CC(C)(C)CC3=O)N=C3c4ccccc4C(=O)C32)cc(C)c1O (stereo unspecified) | . | .
CCn1cnc2c1CN(CC(=O)NCc1cc(F)ccc1F)CC2 | . | .
SMILES | mHTT CaM bind | Pf apPOL block
CC1(C)C(C=C(Cl)Cl)C1C(=O)Nc1ccc(Br)cc1 (stereo unspecified) | 53 | .
CC1CCN(S(=O)(=O)N2CCC(C(=O)NC3CCCC(C)C3C)CC2)CC1 (stereo unspecified) | . | .
O=C1OC(c2ccc(Br)o2)=N/C1=C/c1ccc(Cl)c(Cl)c1 | . | .
OCCCn1c(-c2ccc(Br)cc2)csc1=Nc1ccccc1 | 59.0 | .
COc1ccc2c(c1)NC1(CCN(C(=O)COc3cccc(C)c3)CC1)c1cccn1-2 | 84.9 | .
COc1cccc2cc(-c3csc(NC4CCCCC4)n3)c(=O)oc12 | . | .
O=C1NC(c2ccc(Br)cc2)=C(c2ccccc2)C1=O | 53 | .
Cc1cc2c(cc(C(=O)NCc3ccccn3)n2CC2CCC2)s1 | 57 | .
CCc1nn2cc(-c3ccc(Cl)cc3)nc2s1 | . | .
CC(=NOCc1cccc(C(=O)Oc2ccc(C(F)(F)F)cc2)c1)c1ccc(Cl)c(Cl)c1 | / | .
N#CC1=C(N)Oc2n[nH]c(-c3ccc4c(c3)OCO4)c2C1c1ccc2c(c1)OCO2 (stereo unspecified) | . | .
O=C(O)c1cccc(S(=O)(=O)N(CCO)CCO)c1 | . | .
CSC1=NSC2=NC(=O)/C(=C\c3ccc(C)o3)C(=N)N12 | . | .
Cc1cc(C)cc(NC(=O)Cc2nc(-c3ccccn3)n[nH]2)c1 | 78 | .
O=C(CN1C(=O)C(c2ccc(F)cc2)=NC12CCCCC2)Nc1ccc(Cl)cc1 | 77.5 | .
N#CC(=Cc1ccc(C(F)(F)F)cc1)c1cccs1 | / | .
Cc1cccc(NC(c2ccc(Br)cc2)c2ccc3cccnc3c2O)n1 (stereo unspecified) | 97.0 | .
Cc1ccc2c(c1)-c1c(ssc1=S)C(C)(C)N2 | 52 | /
COc1cccc(/C=C2\CC/C(=C\c3cccc(OC)c3)C2=O)c1 | . | .
COc1cccc(-c2nc(C3CCN(C(=O)c4ccc(Cl)cc4)CC3)no2)c1 | 62.5 | .
COC(=O)CNC(=O)N1CCOc2cc(C)ccc21 | . | .
O=C(NC(Nc1ccccc1)C(Cl)(Cl)Cl)c1ccc(Cl)cc1 (stereo unspecified) | . | .
COc1cccc(/C=C2\N=C(c3ccccc3C)OC2=O)c1 | . | .
Cc1nc(-c2cn(C)c3ncccc23)sc1C(=O)N1CCN(c2ccccc2)CC1 | 55 | .
Cc1ccc(Cn2c(=O)cc(C(=O)NCc3ccccc3Cl)c3ccccc32)cc1 | 78.0 | .
SMILES | mHTT CaM bind | Pf apPOL block
O=C(Nc1c2c(nn1-c1ccc([N+](=O)[O-])cc1)CSC2)c1ccc(C(=O)c2ccccc2)cc1 | . | .
O=C1NC(=Nc2cccc(Cl)c2Cl)S/C1=C\c1ccco1 | 100 | .
COc1ccc(CCn2c(SCC(=O)N3CCCC3)nc3ccsc3c2=O)cc1OC | . | .
O=C(CC1CCN(C(=O)C2CCCCC2)CC1)NCCc1c[nH]c2ccc(Cl)cc12 | 100.0 | .
CC1(CC(=O)Nc2ccccc2)NN=C(c2ccccc2)S1 (stereo unspecified) | 73 | .
CCc1cccc(NC(=O)N2CCc3c(nc4cc[nH]n4c3=O)C2)c1 | . | .
CC1(C)C(C=C(Cl)Cl)C1C(=O)Nc1cccc([N+](=O)[O-])c1 (stereo unspecified) | 72! | .
Cc1cc2c(cc1C)NC(c1ccc(F)cc1)C1=C(CC(C)(C)CC1=O)N2 (stereo unspecified) | . | .
O=C1CC2(CCN(C(=O)Cc3cccs3)CC2)Oc2ccccc21 | . | .
O=C(CSc1nnc(-c2ccco2)n1-c1ccccc1)N1CCCc2ccccc21 | . | .
Cc1ccc(C(=O)NCc2ccc(Cl)cc2)c(Cl)c1 | . | .
N#CC1=C(N)Oc2n[nH]c(-c3ccccn3)c2C1c1ccncc1 (stereo unspecified) | 53 | .
COc1cccc(CC(=O)N2CCC3(CC2)NC(=O)N(Cc2ccc(C)cc2)C3=O)c1 | . | .
Cc1sc(NC(=O)c2c(F)c(F)c(F)c(F)c2F)c(C(N)=O)c1C | . | .
COc1ccc(OC)c(NC(NC(=O)c2ccco2)C(=O)c2ccc(Cl)cc2)c1 (stereo unspecified) | 67 | .
CCOC(=O)Oc1ccc2c(=O)c(-c3ccc(OC)cc3)c(C)oc2c1 | . | .
O=C1NC(c2ccccc2F)Nc2sc3c(c21)CCCC3 (stereo unspecified) | . | .
COc1ccc(C(=O)N2CCCC(c3ccnc(Nc4cccc(F)c4)n3)C2)cc1 (stereo unspecified) | 64.0 | .
Cc1cccc(NS(=O)(=O)c2cc3c(s2)CCN(C(=O)C2CC2)C3)c1C | . | .
O=C(Nc1ccc(F)c(Cl)c1)N1CCC2(CC1)Nc1cc(F)ccc1-n1cccc12 | 97 | .
O=C(c1ccccc1)N1CCC(n2c(-c3ccco3)nc3cccnc32)C1 (stereo unspecified) | . | .
CCOc1ccc(NC(=O)C(C)Oc2ccccc2)cc1 (stereo unspecified) | . | .
O=C(NCc1ccco1)C1CCCN(c2ccc(-n3ccnc3)nn2)C1 (stereo unspecified) | . | .
CC(NC(=O)CC(C(=O)N1CCc2ccccc21)n1ccnc1)C12CC3CC(CC(C3)C1)C2 (stereo unspecified) | 59.0 | .
O=C(NCc1ccccn1)c1cc2sccc2n1CC1CC1 | . | .
Cc1ccc(Nc2nccc(C3CCCN(C(=O)C4CCC4)C3)n2)cc1 (stereo unspecified) | . | .
